Inconclusive results are not listed. Active and inactive are the calls of the source. How the source made its calls: active means hit-call score of the fitted dose curve at least 0.9, where 1 is the maximum; inconclusive means response in the unintended direction; inactive means score below 0.9.
Legend:
[1] = biological target: GAL4 Transcription Factor (Internal Marker), GAL4 (gene 855828) (UniProt P04386); test: ATG_GAL4_XSP1: Attagene TRANS-FACTORIAL Multi-Species (XSP1) HepG2 Assay for GAL4 Transcription Factor (Internal Marker) (AID 2283789)
GAL4 Transcription Factor (Internal Marker), GAL4 (gene 855828), sequence (P04386 whole entry, looked up, the tested form may be a part): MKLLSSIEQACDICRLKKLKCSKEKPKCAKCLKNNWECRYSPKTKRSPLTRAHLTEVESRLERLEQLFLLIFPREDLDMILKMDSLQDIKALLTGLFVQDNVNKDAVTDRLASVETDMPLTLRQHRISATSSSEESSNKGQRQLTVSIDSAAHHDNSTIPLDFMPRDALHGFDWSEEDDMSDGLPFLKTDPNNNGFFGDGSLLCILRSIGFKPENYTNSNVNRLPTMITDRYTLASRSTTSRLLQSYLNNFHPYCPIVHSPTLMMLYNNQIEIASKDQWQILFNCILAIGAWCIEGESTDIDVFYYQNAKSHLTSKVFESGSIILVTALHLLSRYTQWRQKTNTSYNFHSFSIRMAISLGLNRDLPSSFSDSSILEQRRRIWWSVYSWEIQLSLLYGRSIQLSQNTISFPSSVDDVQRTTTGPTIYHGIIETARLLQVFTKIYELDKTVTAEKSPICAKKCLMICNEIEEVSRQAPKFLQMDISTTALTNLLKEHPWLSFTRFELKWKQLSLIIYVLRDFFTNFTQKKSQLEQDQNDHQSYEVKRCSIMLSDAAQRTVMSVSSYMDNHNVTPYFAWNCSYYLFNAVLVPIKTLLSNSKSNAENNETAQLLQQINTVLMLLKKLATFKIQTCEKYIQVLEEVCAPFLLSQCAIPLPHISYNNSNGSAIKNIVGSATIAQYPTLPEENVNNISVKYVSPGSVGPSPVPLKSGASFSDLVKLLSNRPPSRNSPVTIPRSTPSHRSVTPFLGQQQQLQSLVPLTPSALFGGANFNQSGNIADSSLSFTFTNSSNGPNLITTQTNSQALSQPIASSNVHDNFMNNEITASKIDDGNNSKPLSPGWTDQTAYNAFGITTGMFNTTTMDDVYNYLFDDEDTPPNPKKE
Summary of the method: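 This background-control endpoint measures GAL4-driven reporter mRNA via RT-PCR and capillary electrophoresis of labelled fragments. Transiently transfected HepG2 cells were treated 24 h, with 3 nM 6-alpha-fluorotestosterone included, and gain-of-signal was fitted against DMSO.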

[2] = ATG_M_19_XSP1: Attagene TRANS-FACTORIAL Multi-Species (XSP1) HepG2 Assay for M19 Transcription Factor (Internal Marker) (AID 2283798)
Summary of the method: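 Readout is reporter mRNA induction quantified via RT-PCR, 6-FAM labeling, HpaI digestion and capillary electrophoresis, fitted in the positive direction versus DMSO baseline. Transfected HepG2 cells exposed 24 h, medium including 3 nM 6-alpha-fluorotestosterone.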

[3] = ATG_M_32_XSP1: Attagene TRANS-FACTORIAL Multi-Species (XSP1) HepG2 Assay for M32 Transcription Factor (Internal Marker) (AID 2283799)
Summary of the method: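 Reporter transcripts from the M32 internal-control unit measured by RT-PCR, FAM labelling, HpaI digestion and capillary electrophoresis after 24 h compound exposure of transfected HepG2, 3 nM 6-alpha-fluorotestosterone included; DMSO baseline, positive-direction fit.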

[4] = biological target: Peroxisome proliferator-activated receptor gamma (Homo sapiens) (UniProt P37231); test: ATG_hPPARg_XSP1: Attagene TRANS-FACTORIAL Multi-Species (XSP1) HepG2 Assay for human Peroxisome Proliferator-activated Receptor gamma (PPARg) (AID 2283800)
Peroxisome proliferator-activated receptor gamma (Homo sapiens), sequence (P37231 whole entry, looked up, the tested form may be a part): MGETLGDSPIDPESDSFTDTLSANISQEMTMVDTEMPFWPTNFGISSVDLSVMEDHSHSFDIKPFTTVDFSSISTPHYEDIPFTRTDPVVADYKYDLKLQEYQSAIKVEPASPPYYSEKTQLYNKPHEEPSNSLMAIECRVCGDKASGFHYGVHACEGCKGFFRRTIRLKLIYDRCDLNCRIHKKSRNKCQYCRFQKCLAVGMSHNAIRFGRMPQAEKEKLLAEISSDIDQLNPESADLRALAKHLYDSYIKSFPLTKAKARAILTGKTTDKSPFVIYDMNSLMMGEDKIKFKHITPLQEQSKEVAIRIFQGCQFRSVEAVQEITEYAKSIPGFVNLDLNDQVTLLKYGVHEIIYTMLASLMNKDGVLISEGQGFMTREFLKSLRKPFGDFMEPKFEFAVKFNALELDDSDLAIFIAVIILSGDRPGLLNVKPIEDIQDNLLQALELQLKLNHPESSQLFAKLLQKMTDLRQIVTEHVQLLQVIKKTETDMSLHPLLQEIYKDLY
Summary of the method: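 Reporter mRNA induction, measured by RT-PCR with capillary electrophoresis 24 h after dosing, scored as gain over DMSO. Transfected HepG2 cells express exogenous NR-Gal4 chimeras driving GAL4-UAS reporters; medium includes 3 nM 6-alpha-fluorotestosterone.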

[5] = test system: zebrafish Peroxisome Proliferator-activated Receptor gamma (PPARg), gene 557037; test: ATG_zfPPARg_XSP1: Attagene TRANS-FACTORIAL Multi-Species (XSP1) HepG2 Assay for zebrafish Peroxisome Proliferator-activated Receptor gamma (PPARg) (AID 2283801)
Summary of the method: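 Trans-activation readout of chimeric zebrafish PPARg–GAL4 in transiently transfected human HepG2 cells, 24 h chemical exposure (medium includes 3 nM 6-alpha-fluorotestosterone). Reporter transcripts measured by RT-PCR and capillary electrophoresis, fitted as gain over DMSO.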

[6] = biological target: mouse Peroxisome Proliferator-activated Receptor gamma (PPARg), Pparg (gene 19016) (UniProt P37238); test: ATG_mPPARg_XSP1: Attagene TRANS-FACTORIAL Multi-Species (XSP1) HepG2 Assay for mouse Peroxisome Proliferator-activated Receptor gamma (PPARg) (AID 2283802)
mouse Peroxisome Proliferator-activated Receptor gamma (PPARg), Pparg (gene 19016), sequence (P37238 whole entry, looked up, the tested form may be a part): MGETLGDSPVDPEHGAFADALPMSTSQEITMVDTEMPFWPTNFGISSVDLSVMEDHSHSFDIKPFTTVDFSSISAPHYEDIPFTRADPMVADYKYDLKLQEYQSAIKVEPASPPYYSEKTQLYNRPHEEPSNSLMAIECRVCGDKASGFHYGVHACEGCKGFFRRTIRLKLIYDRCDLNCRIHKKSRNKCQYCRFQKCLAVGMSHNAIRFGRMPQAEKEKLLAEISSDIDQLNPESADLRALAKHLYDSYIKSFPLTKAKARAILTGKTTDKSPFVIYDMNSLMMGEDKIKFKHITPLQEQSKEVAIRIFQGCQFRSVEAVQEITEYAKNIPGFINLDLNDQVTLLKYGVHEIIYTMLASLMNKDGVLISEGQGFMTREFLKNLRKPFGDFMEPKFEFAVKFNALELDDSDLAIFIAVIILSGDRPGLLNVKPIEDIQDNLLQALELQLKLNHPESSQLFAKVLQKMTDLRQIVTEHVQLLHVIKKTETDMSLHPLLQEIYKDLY
Summary of the method: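 Readout is reporter mRNA induction, measured by RT-PCR with 6-FAM labelling, HpaI digestion and capillary electrophoresis, 24 h post-dose relative to DMSO. Transient multi-reporter transfection of human HepG2 with mouse PPARg–GAL4 fusion; 3 nM 6-alpha-fluorotestosterone included.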

[7] = biological target: Nuclear receptor subfamily 1 group I member 2 (Mus musculus) (UniProt O54915); test: ATG_mPXR_XSP1: Attagene TRANS-FACTORIAL Multi-Species (XSP1) HepG2 Assay for mouse Pregnane X Receptor (PXR) (AID 2283803)
Nuclear receptor subfamily 1 group I member 2 (Mus musculus), sequence (O54915 whole entry, looked up, the tested form may be a part): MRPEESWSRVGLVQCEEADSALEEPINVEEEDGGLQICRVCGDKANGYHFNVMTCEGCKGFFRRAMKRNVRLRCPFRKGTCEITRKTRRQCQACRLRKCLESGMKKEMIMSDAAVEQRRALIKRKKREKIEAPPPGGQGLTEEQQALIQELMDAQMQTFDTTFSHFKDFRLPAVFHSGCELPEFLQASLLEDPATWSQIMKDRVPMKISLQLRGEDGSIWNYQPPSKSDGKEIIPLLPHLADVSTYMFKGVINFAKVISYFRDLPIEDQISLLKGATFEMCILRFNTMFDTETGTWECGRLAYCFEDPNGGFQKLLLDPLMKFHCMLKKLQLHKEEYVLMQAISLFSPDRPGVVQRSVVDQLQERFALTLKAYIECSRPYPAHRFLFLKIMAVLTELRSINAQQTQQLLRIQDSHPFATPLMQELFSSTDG
Summary of the method: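 Transiently transfected HepG2 cells expressing a receptor-Gal4 chimera drive a GAL4-UAS reporter; 3 nM 6-alpha-fluorotestosterone included. Reporter mRNA read 24 h post-dose by RT-PCR and capillary electrophoresis; gain of signal relative to DMSO.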

[8] = biological target: frog Thyroid hormone Receptor alpha (TRa), thra-a (gene 397942) (UniProt P15204); test: ATG_frTRa_XSP1: Attagene TRANS-FACTORIAL Multi-Species (XSP1) HepG2 Assay for frog Thyroid hormone Receptor alpha (TRa) (AID 2283804)
frog Thyroid hormone Receptor alpha (TRa), thra-a (gene 397942), sequence (P15204 whole entry, looked up, the tested form may be a part): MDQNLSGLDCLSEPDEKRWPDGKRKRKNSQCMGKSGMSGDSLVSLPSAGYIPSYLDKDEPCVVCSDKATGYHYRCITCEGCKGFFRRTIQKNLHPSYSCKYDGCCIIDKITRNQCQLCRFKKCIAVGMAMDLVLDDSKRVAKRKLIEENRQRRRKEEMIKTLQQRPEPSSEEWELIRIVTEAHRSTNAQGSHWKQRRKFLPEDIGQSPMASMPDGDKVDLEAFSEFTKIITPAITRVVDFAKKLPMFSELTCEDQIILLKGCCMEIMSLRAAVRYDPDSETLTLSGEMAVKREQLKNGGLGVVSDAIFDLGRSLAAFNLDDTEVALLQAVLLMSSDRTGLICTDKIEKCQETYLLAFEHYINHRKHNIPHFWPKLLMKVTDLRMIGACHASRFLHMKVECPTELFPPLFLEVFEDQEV
Summary of the method: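 Reporter transcript induction, measured by RT-PCR with 6-FAM labelling and capillary electrophoresis, 24 hr after dosing transiently transfected HepG2 cells expressing a frog TRa-GAL4 fusion; medium contained 3 nM 6-alpha-fluorotestosterone; increase over DMSO scored.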

[9] = test system: turtle Thyroid Hormone Receptor, alpha (TRa), gene 101949057; test: ATG_trTRa_XSP1: Attagene TRANS-FACTORIAL Multi-Species (XSP1) HepG2 Assay for turtle Thyroid Hormone Receptor, alpha (TRa) (AID 2283806)
Summary of the method: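 After 24 h chemical exposure, reporter transcripts were measured by RT-PCR with fluorescent primer extension, HpaI digestion and capillary electrophoresis. Cells were transiently transfected HepG2 expressing exogenous NR-Gal4 chimeras; medium contained 3 nM 6-alpha-fluorotestosterone; fitted upward relative to DMSO.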

[10] = biological target: zebrafish Thyroid Hormone Receptor beta (TRb), thrb (gene 30607) (UniProt Q9PVE4); test: ATG_zfTRb_XSP1: Attagene TRANS-FACTORIAL Multi-Species (XSP1) HepG2 Assay for zebrafish Thyroid Hormone Receptor beta (TRb) (AID 2283809)
zebrafish Thyroid Hormone Receptor beta (TRb), thrb (gene 30607), sequence (Q9PVE4 whole entry, looked up, the tested form may be a part): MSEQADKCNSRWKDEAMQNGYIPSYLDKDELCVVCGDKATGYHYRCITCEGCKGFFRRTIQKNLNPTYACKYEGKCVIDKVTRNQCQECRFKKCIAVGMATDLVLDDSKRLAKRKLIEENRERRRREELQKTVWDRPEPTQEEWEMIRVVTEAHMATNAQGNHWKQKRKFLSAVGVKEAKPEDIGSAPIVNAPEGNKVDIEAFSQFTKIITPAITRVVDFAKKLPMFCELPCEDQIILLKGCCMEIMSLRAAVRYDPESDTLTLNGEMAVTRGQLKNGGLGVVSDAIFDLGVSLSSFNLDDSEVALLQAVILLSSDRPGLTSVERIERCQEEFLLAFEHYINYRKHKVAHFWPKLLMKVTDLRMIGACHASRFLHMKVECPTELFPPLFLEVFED
Summary of the method: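 HepG2 cells transiently transfected with multiplexed GAL4-UAS reporter units expressing chimeric zebrafish TRb–Gal4. Dosed 24 h with 3 nM 6-alpha-fluorotestosterone present; reporter mRNA measured by RT-PCR, HpaI digestion and capillary electrophoresis; gain of signal versus DMSO.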

[11] = ATG_XTT_Cytotoxicity_XSP1: Cytotoxicity Assessment in the Attagene TRANS-FACTORIAL Multi-Species (XSP1) HepG2 Assay (AID 2283810)
Summary of the method: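 XTT viability readout taken at 24 hours post-dosing in HepG2 liver cells co-treated with 3 nM 6-alpha-fluorotestosterone. Signal loss relative to DMSO controls reflects cytotoxicity.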

[12] = biological target: Estrogen receptor beta (Homo sapiens) (UniProt Q92731); test: ATG_hERb_XSP2: Attagene TRANS-FACTORIAL Multi-Species (XSP2) HepG2 Assay for human Estrogen Receptor (ERb) (AID 2283813);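 further: actives raise reporter mRNA above DMSO so AC50 reflects agonist induction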
Estrogen receptor beta (Homo sapiens), sequence (Q92731 whole entry, looked up, the tested form may be a part): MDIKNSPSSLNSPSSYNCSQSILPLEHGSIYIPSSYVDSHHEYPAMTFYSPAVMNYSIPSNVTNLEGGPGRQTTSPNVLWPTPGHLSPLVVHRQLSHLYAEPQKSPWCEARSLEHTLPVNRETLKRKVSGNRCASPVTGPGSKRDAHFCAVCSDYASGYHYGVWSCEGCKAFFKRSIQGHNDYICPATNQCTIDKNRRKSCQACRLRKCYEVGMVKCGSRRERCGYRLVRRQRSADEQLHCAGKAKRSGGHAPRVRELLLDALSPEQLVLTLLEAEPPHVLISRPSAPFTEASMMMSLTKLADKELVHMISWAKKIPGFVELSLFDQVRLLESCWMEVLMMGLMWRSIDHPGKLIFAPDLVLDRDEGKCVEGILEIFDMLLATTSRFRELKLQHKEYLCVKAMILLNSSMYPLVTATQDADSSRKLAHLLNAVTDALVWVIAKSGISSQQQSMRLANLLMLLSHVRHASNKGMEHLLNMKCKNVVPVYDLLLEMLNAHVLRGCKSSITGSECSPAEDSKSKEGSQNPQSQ
Summary of the method: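 Transient TRANS reporter system in HepG2: after 24 h of chemical, RNA is reverse-transcribed, reporter cDNA amplified, FAM-labelled and sized by capillary electrophoresis. Induction of the human ERb-Gal4 reporter is measured relative to DMSO.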

[13] = biological target: GAL4 Transcription Factor (Internal Marker), GAL4 (gene 855828) (UniProt P04386); test: ATG_GAL4_XSP2: Attagene TRANS-FACTORIAL Multi-Species (XSP2) HepG2 Assay for GAL4 Transcription Factor (Internal Marker) (AID 2283814);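 further: GAL4 reporter mRNA background control in MRTU transfected cells not a receptor target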
Summary of the method: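 Background-control readout: gain-of-signal fitted against DMSO. After 24 h exposure of transfected HepG2 (MRTU, GAL4-UAS reporters; 3 nM 6-alpha-fluorotestosterone, 1.5 nM norgestrel present), transcripts quantified by RT-PCR and capillary electrophoresis fluorescence.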

Measured: AC50

CC(C)(C)c1cc(O)c(C(C)(C)C)cc1O
active: [4] 160 µM | [6] 100 µM
not listed: [13]
inactive: all other assays above

CC(=O)C(C)=CC1C(C)=CCCC1(C)C (centres undefined)
inactive: [13]

C=CCOC(=O)c1ccccc1C(=O)OCC=C
inactive: [13]

Reference: PubChem BioAssay (EPA / NIEHS)
